# Measured values as given in PubChem BioAssay (NCI).
# About 83,000 compounds went through this panel and 20% of them were active in at least one assay; those are over-represented in the sample as a whole.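 Negative percent growth values reflect cell death: -40 means 40% of the cells present at the start died, and -100 means all died.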 Values without a mark were called inactive. Calls of active or inactive are those of the source. Rule for the calls: active = growth percent below 10; inactive = the rest.
# How the values were obtained:
# Assay in all cases: NCI-60 one-dose screen, 48 h (100 = growth as untreated, 0 = no growth, -100 = all killed)
# Details in all cases: 10 µM unless noted
# NCI-H23 lung = system: NCI-H23 lung
# NCI-H226 lung = system: NCI-H226 lung
# NCI-H322M lung = system: NCI-H322M lung
# HOP-62 NSCLC = system: HOP-62 NSCLC
# NCI-H460 lung = system: NCI-H460 lung
# HOP-92 NSCLC = system: HOP-92 NSCLC
# NCI-H522 lung = system: NCI-H522 lung
# A549/ATCC NSCLC = system: A549/ATCC NSCLC
# 786-0 renal = system: 786-0 renal
# COLO 205 colon = system: COLO 205 colon
# DU-145 prostate = system: DU-145 prostate
# K-562 leukemia = system: K-562 leukemia
# MALME-3M melanoma = system: MALME-3M melanoma
# MDA-MB-231 breast = system: MDA-MB-231 breast
# RXF 393 renal = system: RXF 393 renal
# SF-268 CNS = system: SF-268 CNS
# SF-295 CNS = system: SF-295 CNS
# SF-539 CNS = system: SF-539 CNS
# UACC-257 melanoma = system: UACC-257 melanoma
# M14 melanoma = system: M14 melanoma
SMILES,growth (NCI-H23 lung),growth (NCI-H226 lung),growth (NCI-H322M lung),growth (HOP-62 NSCLC),growth (NCI-H460 lung),growth (HOP-92 NSCLC),growth (NCI-H522 lung),growth (A549/ATCC NSCLC),growth (786-0 renal),growth (COLO 205 colon),growth (DU-145 prostate),growth (K-562 leukemia),growth (MALME-3M melanoma),growth (MDA-MB-231 breast),growth (RXF 393 renal),growth (SF-268 CNS),growth (SF-295 CNS) [%],growth (SF-539 CNS),growth (UACC-257 melanoma),growth (M14 melanoma)
Cc1n(Cc2ccc3ccccc3n2)cc[n+]1Cc1ccc2ccccc2n1,69.8%,88.1%,103%,90.6%,95%,74.5%,35.9%,88.6%,97.8%,33.2%,94.6%,36.2%,55.9%,97.3%,86.8%,73.5%,87.7,67.9%,42.6%,86.9%
Cc1ccc(NC(=O)c2[nH]c(SCCN(C)C)nc2-c2ccc(F)cc2)cc1C#Cc1cnc2cccnn12,66.7%,55.9%,48.1%,-8.9% (active),-69.4% (active),80.4%,1.49% (active),5.21% (active),-67.1% (active),81.1%,-19% (active),-37.3% (active),-9.58% (active),-7.2% (active),-61.6% (active),-23.4% (active),93.1,-84.4% (active),12.7%,-75.1% (active)
COc1ccc2[nH]c(C(=O)OCc3ccc4cccc(O)c4n3)cc2c1,-3.84% (active),-68.1% (active),62.7%,35%,7.31% (active),-78.2% (active),-66.9% (active),21.2%,-76.1% (active),-69.1% (active),-91.8% (active),-3.39% (active),-76.2% (active),-70.8% (active),-92.2% (active),-65.6% (active),73.7,-92.7% (active),-70.7% (active),-75.6% (active)
COc1cc(-c2csc(NC(=O)Nc3cccc(C(F)(F)F)c3)n2)cc(OC)c1OC,27.8%,55.6%,68.3%,63.6%,53.8%,47.8%,40.7%,34.2%,64.2%,75.4%,55.9%,31.6%,88.3%,63.8%,71.4%,65%,21.7,67.1%,83.2%,47.8%
CNCc1ccccc1CN(CC(=O)Nc1ccc2c(c1)CC1(C2)C(=O)Nc2ncccc21)C(=O)C(C)(C)C (stereo not given),103%,95%,100%,102%,106%,104%,93.5%,103%,107%,102%,112%,107%,99.5%,108%,126%,101%,106,100%,102%,98.7%
O=C(Cn1nncc1CN1C(=O)CSC1=O)Nc1ccc(F)cc1,97.3%,95.7%,102%,97.2%,103%,104%,93.5%,102%,102%,107%,105%,104%,97.5%,109%,108%,94.7%,103,97.8%,107%,102%
N#Cc1c(NN)n(C2OC(CO)C(O)C2O)c2ncnc(N)c12 (stereo not given),2.93% (active),25.7%,-19.8% (active),-0.156% (active),-13.4% (active),-18.9% (active),-57% (active),6.43% (active),26.1%,-32.7% (active),-0.273% (active),-46.1% (active),-9.07% (active),15.2%,-53.1% (active),15.1%,56.9,-5.9% (active),-26.3% (active),-18.3% (active)
COc1cc(/C=C/c2ccc3c(Br)cc(Br)c(O)c3n2)ccc1O,36.9%,67.7%,40.5%,33%,3.91% (active),16.6%,-38.2% (active),14.2%,32.6%,58%,42.2%,-44.5% (active),53.7%,53%,1.71% (active),22.8%,27.4,21.5%,25.1%,27.1%
